This is an account of results in the supplement of paper PMC4022240.

What all share (experiment): peptide microarray binding signal (635 nm), min-max normalized on array (fraction of array maximum); higher = stronger binding
Assay [1] addresses T1, HaloTag-ATRX ADD domain (163-292).
T1 chain: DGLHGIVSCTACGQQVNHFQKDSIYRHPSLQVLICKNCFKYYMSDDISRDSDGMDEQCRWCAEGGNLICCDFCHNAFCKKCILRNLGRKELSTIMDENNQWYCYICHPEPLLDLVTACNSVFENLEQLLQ
A digest of the protocol: (§1)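 Binding signal is the mean intensity of triplicate spots, min-max scaled within each library. Histone 13-mer peptide–cellulose conjugates were spotted in triplicate on nitrocellulose with a Cy3 tracer and blocked overnight at 4°C. Probing lasted 1 h at 4°C, either with biotin-labelled HaloTag reader fusions (10 nM to 1 μM) and streptavidin-Alexa Fluor 647 or with rabbit histone antibodies (1:10,000 to 1:2,000) and anti-rabbit Alexa 647. An Axon GenePix 4000B read signal at 635 nm and misprints at 532 nm.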

Assay [2] concerns the target HaloTag-ING2 PHD (mouse Ing2 200-280). A digest of the protocol: as §1
The target of assay [3] is anti-H3K4me3 antibody ab8580. A digest of the protocol: as §1
In assay [4] the target is anti-H3K9me3 antibody ab8898. A digest of the protocol: as §1
Where [5] appears, read: peptide region: H4 1-13, peptide modifications: H4K5ac H4K8ac, binder concentration: 1:2,000 dilution.
The mark [6] stands for this setting: peptide region: H4 1-13, peptide modifications: H4K5ac H4K8ac, binder concentration: 1:10,000 dilution.
Where [7] appears, read: peptide region: H3 112-124, peptide modifications: H3K122me2, binder concentration: 1:2,000 dilution.
Setting [8] is: peptide region: H3 112-124, peptide modifications: H3K122me2, binder concentration: 1:10,000 dilution.
[9] abbreviates: peptide region: H3 112-124, peptide modifications: H3K115me3 H3R116me2a, binder concentration: 1:2,000 dilution.
The mark [10] stands for this setting: peptide region: H3 112-124, peptide modifications: H3K115me3 H3R116me2a, binder concentration: 1:10,000 dilution.
[11] abbreviates: peptide region: H3 112-124, peptide modifications: H3K115me3 H3K122ac, binder concentration: 1:2,000 dilution.
Where [12] appears, read: peptide region: H3 112-124, peptide modifications: H3K115me3 H3K122ac, binder concentration: 1:10,000 dilution.
Setting [13] is: peptide region: H3 112-124, peptide modifications: H3R116me2s, binder concentration: 1:2,000 dilution.
The mark [14] stands for this setting: peptide region: H3 112-124, peptide modifications: H3R116me2s, binder concentration: 1:10,000 dilution.

± gives the standard deviation.

For the molecule SGRGKGGKGLGKG [H4 1-13 S G R G Kac G G Kac G L G K G], the “peptide microarray binding signal” value in assay [1] (peptide region: H4 1-13, peptide modifications: H4K5ac H4K8ac, binder concentration: 50 nM) is 0.00737 ± 0.00034; in assay [1] (peptide region: H4 1-13, peptide modifications: H4K5ac H4K8ac, binder concentration: 500 nM), 0.0151 ± 0.00043; in assay [2] (peptide region: H4 1-13, peptide modifications: H4K5ac H4K8ac, binder concentration: 10 nM) it was 0.00746 ± 6.7e-05; in assay [2] (peptide region: H4 1-13, peptide modifications: H4K5ac H4K8ac, binder concentration: 100 nM) it was 0.0206 ± 0.0023; in assay [3] (setting [5]), 0.00177 ± 8.8e-05; in assay [3] (setting [6]), 0.00285 ± 8.8e-05. In addition, the “peptide microarray binding signal” value in assay [4] (setting [5]) turned out to be 0.00068 ± 7.5e-05; in assay [4] (setting [6]) it was 0.00156 ± 5.5e-05.

In the case of IHAKRVTIMPKDI [H3 112-124 I H A K R V T I M P Kme2 D I], the “peptide microarray binding signal” value in assay [1] (peptide region: H3 112-124, peptide modifications: H3K122me2, binder concentration: 50 nM) is 0.0047 ± 8.8e-05; in assay [1] (peptide region: H3 112-124, peptide modifications: H3K122me2, binder concentration: 500 nM), 0.0148 ± 0.00039; in assay [2] (peptide region: H3 112-124, peptide modifications: H3K122me2, binder concentration: 10 nM) it was 0.00567 ± 0.00021; in assay [2] (peptide region: H3 112-124, peptide modifications: H3K122me2, binder concentration: 100 nM), 0.0168 ± 0.0034; in assay [3] (setting [7]), 0.000906 ± 6e-05; in assay [3] (setting [8]), 0.000799 ± 8.3e-06. Further, the “peptide microarray binding signal” value in assay [4] (setting [7]) is 0.00287 ± 0.00058; in assay [4] (setting [8]), 0.00121 ± 2.4e-05.

IHAKRVTIMPKDI [H3 112-124 I H A Kme3 Rme2a V T I M P K D I]: the “peptide microarray binding signal” value in assay [1] (peptide region: H3 112-124, peptide modifications: H3K115me3 H3R116me2a, binder concentration: 50 nM) was 0.00345 ± 4.9e-05; in assay [1] (peptide region: H3 112-124, peptide modifications: H3K115me3 H3R116me2a, binder concentration: 500 nM), 0.00524 ± 0.00015; in assay [2] (peptide region: H3 112-124, peptide modifications: H3K115me3 H3R116me2a, binder concentration: 10 nM) it was 0.0172 ± 0.00022; in assay [2] (peptide region: H3 112-124, peptide modifications: H3K115me3 H3R116me2a, binder concentration: 100 nM) it was 0.0232 ± 0.0011; in assay [3] (setting [9]), 0.00885 ± 0.0017; in assay [3] (setting [10]), 0.00451 ± 0.00052. The results for the “peptide microarray binding signal” value in assay [4] (setting [9]) and in assay [4] (setting [10]) were 0.00763 ± 0.0013 and 0.00467 ± 0.00017, respectively.

As for IHAKRVTIMPKDI [H3 112-124 I H A Kme3 R V T I M P Kac D I], the “peptide microarray binding signal” value in assay [1] (peptide region: H3 112-124, peptide modifications: H3K115me3 H3K122ac, binder concentration: 50 nM) was 0.00408 ± 6.9e-05; in assay [1] (peptide region: H3 112-124, peptide modifications: H3K115me3 H3K122ac, binder concentration: 500 nM), 0.00905 ± 0.0013; in assay [2] (peptide region: H3 112-124, peptide modifications: H3K115me3 H3K122ac, binder concentration: 10 nM) it was 0.0419 ± 0.0077; in assay [2] (peptide region: H3 112-124, peptide modifications: H3K115me3 H3K122ac, binder concentration: 100 nM), 0.0725 ± 0.024; in assay [3] (setting [11]), 0.0222 ± 0.0067; in assay [3] (setting [12]), 0.0228 ± 0.0068. In addition, the “peptide microarray binding signal” value in assay [4] (setting [11]) is 0.0259 ± 0.0045; in assay [4] (setting [12]), 0.0117 ± 0.0018.

In the case of IHAKRVTIMPKDI [H3 112-124 I H A K Rme2s V T I M P K D I], the “peptide microarray binding signal” value in assay [1] (peptide region: H3 112-124, peptide modifications: H3R116me2s, binder concentration: 50 nM) came to 0.00574 ± 0.00016; in assay [1] (peptide region: H3 112-124, peptide modifications: H3R116me2s, binder concentration: 500 nM) it was 0.0129 ± 0.00072; in assay [2] (peptide region: H3 112-124, peptide modifications: H3R116me2s, binder concentration: 10 nM) it was 0.00645 ± 0.00026; in assay [2] (peptide region: H3 112-124, peptide modifications: H3R116me2s, binder concentration: 100 nM) it was 0.014 ± 0.00075; in assay [3] (setting [13]) it was 0.00215 ± 0.00015; in assay [3] (setting [14]), 0.00285 ± 0.00021. Besides, the “peptide microarray binding signal” value came out at 0.00341 ± 0.00018 in assay [4] (setting [13]) and 0.002306 ± 2.1e-05 in assay [4] (setting [14]).
